High-throughput results: PubChem BioAssay, National Center for Advancing Translational Sciences (NCATS)
Giardia FBPA inh – blocks Giardia fructose-bisphosphate aldolase activity | A8B2U2 | purified Giardia FBPA | Potency, µM (series often up to 59.6 µM), for inactives: top-dose activity, negative = inhibition, actives largely listed as inhibitors | hit rate 0.71% among 290,000; also: potency is read from the fitted curve at half-maximal effect; nearly all actives have a fitted effect of over 55% in size
Target sequence (A8B2U2 whole entry, looked up): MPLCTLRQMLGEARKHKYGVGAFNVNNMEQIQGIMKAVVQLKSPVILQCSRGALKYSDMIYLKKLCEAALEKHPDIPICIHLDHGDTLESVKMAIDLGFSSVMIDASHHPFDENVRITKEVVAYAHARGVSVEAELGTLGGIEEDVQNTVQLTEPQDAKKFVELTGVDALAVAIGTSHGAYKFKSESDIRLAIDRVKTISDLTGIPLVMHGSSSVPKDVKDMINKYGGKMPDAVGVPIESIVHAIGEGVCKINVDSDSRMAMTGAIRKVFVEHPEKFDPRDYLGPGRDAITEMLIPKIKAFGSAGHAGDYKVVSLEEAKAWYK
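Giardia FBPA (40 nM reagent) was preincubated 10 min at RT with compound (up to 57.5 uM final), then substrate plus GAPDH/TPI/NAD/arsenate coupling system with diaphorase/resazurin was added; resorufin fluorescence (525/598 nm) was read after 20 min.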
LASV entry inh – blocks Lassa virus binding to or entry into cells; Lassa virus pseudotype entry inhibition, cell reporter; Potency, µM (doses to about 37.9 µM), for the others: at the highest dose activity change, negative = inhibition, most hits filed as inhibitors; hit rate 1.2% among 300,000; calls by dose curve; tested in HEK293 cells; also: potency is read from the fitted curve at half-maximal effect; nearly all actives have a fitted effect of over 50% in size
FMDV antiviral – blocks foot and mouth disease virus | Potency, µM (titrated, usually from 57.9 µM), for the others: top-dose activity change, negative = inhibition, hits mostly inhibitors | FMDV antiviral cell-based qHTS | hit rate 1.2% among 410,000; calls by dose curve; tested in HEK293T cells; also: read-out not given here; potency is read from the fitted curve at half-maximal effect; nearly all actives have a fitted effect of over 45% in size
HCV inhibitor – blocks hepatitis C virus. Huh7.5.1 HCVcc-Cre infection, luciferase reporter, 44 h. AID 651820. Potency, µM (series often up to 41.8 µM), for inactives: at the highest dose activity change, negative = inhibition, most hits filed as inhibitors. hit rate 3.4% among 340,000; also: potency is read from the fitted curve at half-maximal effect
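Antiviral activity was scored by luciferase reporter output from cells infected with HCVcc-Cre (~0.5 moi) in presence of compound, 44 h infection period, cells seeded 1,000/well 4 h prior.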
Marburg entry inh – Marburg virus entry inhibition; Marburg virus pseudotyped entry inhibition, cell reporter; Potency, µM (highest dose often 37.8 µM), for inactives: at the top dose activity change, negative = inhibition, actives largely listed as inhibitors; hit rate 1.8% among 300,000; AID 540276; calls by dose curve; tested in HEK293 cells; also: potency is read from the fitted curve at half-maximal effect
HCMV antiviral – human cytomegalovirus inhibition; AID 1259415; hit rate 4.5% among 410,000; HFF cells, HCMV-luciferase reporter, 72 h; hits give low values; activity change, negative = inhibition, % at 57.5 µM; in the data active = activity change below about -60%; inconclusive = no clear call, values can overlap the other calls; inactive = above about -39%
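HFF cells seeded 16 h at 37C, treated with compounds, infected with luciferase-reporter HCMV at MOI 1 PFU/cell; luciferase read at 72 h post infection, normalized to buffer-only and Salinomycin controls.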
The depositor's hits bear a star; ? = inconclusive; · = not tested or not shown; [ ] = another dose, or the depositor's remark. Compounds with a hit are over-represented: about 8.3% of the library has one in this group of screens. Unless noted, calls follow the shape of the dose curve; as a rule, active = well fitted curve in the direction sought with a large enough effect; inconclusive = small, poorly fitted or top-dose-only effect, or another doubt; inactive = no such curve, though single readings can be large; an effect the other way counts as inactive or inconclusive. % is scaled to controls: 0 for no effect and ±100 for the full control effect.

SMILES	Giardia FBPA inh	LASV entry inh	FMDV antiviral	HCV inhibitor	Marburg entry inh	HCMV antiviral
COc1ccc2[nH]c(=O)c(CN(CC3CCCO3)C(=O)Nc3ccc(F)cc3)cc2c1 (stereo not drawn)	0.2%	11.2µM*	14.1µM*	?	?	-31.0
Cc1ccc(CC2(OCCN(C)C)CCC(C(C)(C)C)CC2)cc1 (stereo not drawn)	·	?	?	-26.1%	10µM*	?
COCCNC(C(=O)Nc1ccc([N+](=O)[O-])cc1Br)c1ccccc1 (stereo not drawn)	-1.5%	-4.6%	?	-16.3%	-9.1%	-82.5*
Cc1ccccc1Cn1c(O)c(N=NC(=S)Nc2ccccc2F)c2ccccc21	-3.4%	?	-8.0%	2.24µM*	?	?
C/C(Cn1nnc([N+](=O)[O-])n1)=N\NC(=O)c1ccc(O)cc1O	?	-2.2%	?	?	?	6.6
O=C(Cc1ccc(Cl)cc1Cl)Nc1cccc(S(=O)(=O)Nc2ccccc2F)c1	-3.6%	7.31µM*	-7.9%	-11.2%	?	9.4
NC(Cc1ccc(C(F)(F)F)cc1)c1csc(NC(=O)Nc2ccccc2Oc2ccccc2)n1 (stereo not drawn)	·	·	0.0%	·	·	-101.7*
CCOCC(=O)Nc1c(C(=O)Nc2ccc3c(c2)OCCO3)oc2ccccc12	-24.8%	?	23.6%	?	?	-95.8*
Cc1ccc(C)c(COC(=O)c2cc([N+](=O)[O-])ccc2N2CCOCC2)c1	·	?	-26.8%	12.6µM*	?	?
COc1cc(/C=N/NC(=O)CCN2CCN(C(c3ccccc3)c3ccccc3)CC2)ccc1O	7.1%	-21.0%[46.1 µM]	-17.4%	4.47µM*	?	2.2
S=C(NCC1CCCO1)N1CCN(c2nc(-c3ccccc3)cs2)CC1 (stereo not drawn)	-2.8%	?	?	10µM*	?	-37.3
CN(C(=O)c1cccc(NC(=O)Cc2cccc(NC(=O)C3CCCN(C(=O)CCc4ccccc4)C3)c2)c1)C1CCC1 (stereo not drawn)	·	·	?	3.55µM*	·	-9.1
Oc1ccc(/C=N/Nc2ccccc2)cc1	-2.9%	?	2.4%	-20.6%	-17.8%[46.1 µM]	-5.1
C/C(=N\NC(=O)c1ccc(CN2CCOCC2)cc1)c1ccc([N+](=O)[O-])cc1	-3.2%	5.9%	?	11.2µM*	10.0%	?
Cc1cccc(C(=O)OCC(=O)NC(=O)NC2CCCCC2)c1	·	·	-20.5%	·	·	-3.8
CCN(CC)c1ccc(/C=C(\C#N)c2nc(-c3cccs3)c(NC(C)=O)s2)cc1	-19.3%	·	·	12.6µM*	-6.8%	·
Cn1nc([N+](=O)[O-])nc1Oc1ccc2ccccc2c1	2.1%	0.5%	-5.9%	8.4%	-7.2%	-64.7*
CNC(=O)C1(C(F)(F)F)CC(CCCO)CCCO1 (stereo not drawn)	4.4%	·	·	·	·	·
CN(CC(=O)N[C@H](CO)Cc1ccccc1)C(=O)[C@H](CCS(C)=O)NC(=O)[C@@H](N)Cc1ccc(O)cc1 (stereo partly drawn)	·	·	11.0%[6.7 µM]	·	·	·
C/C(N)=C(/C#N)C(=O)COC(=O)c1cc(-c2ccc(Br)cc2)nc2ccccc12	21.1%	?	-12.9%	10µM*	?	8.0
Cc1ccc(/C=N/NC(=O)CNC(=O)c2cccs2)cc1	·	·	8.2%	-7.3%	·	16.0
COc1ccc(N(Cc2nnc3n2CCCCC3)C(=O)Nc2ccc(Cl)cc2)cc1Cl	·	1.5%[46.1 µM]	-17.3%	·	·	20.6
Cc1nn(-c2ccc3ccccc3c2)c(=O)c2ccccc12	-3.1%	·	49.8%	?	·	71.1
CC(=O)N1CCN(c2ccc(NC(=O)C(C)Oc3ccc(Cl)cc3Cl)cc2)CC1 (stereo not drawn)	-12.2%	-14.7%	0.0%	-6.1%	?	-0.1
Cc1ccc2c(c1)N(C(=O)CCC(=O)NCc1cccs1)CCO2	·	-5.1%[46.1 µM]	-3.1%	·	-4.8%[46.1 µM]	2.4
SMILES	Giardia FBPA inh	LASV entry inh	FMDV antiviral	HCV inhibitor	Marburg entry inh	HCMV antiviral
CC(=O)c1sc(NC(=O)c2ccco2)nc1-c1ccccc1	10.6%	·	69.6%	10.2%	·	·
O=C(Cn1cc(SCc2ccc(F)cc2)c2ccccc21)N1CCCC1	·	?	23.2%	·	·	19.8
COc1ccc(NC(=O)c2ccc([N+](=O)[O-])s2)c([N+](=O)[O-])c1	-0.4%	·	35.4%	-7.7%	·	-85.2*
CN1C2CCC1/C(=C\c1ccccc1)C(=O)/C2=C\c1ccccc1	1.1%	?	?	12.6µM*	14.6µM*	-66.1*
CCOC(=O)c1ccc(NC(=O)c2nccnc2C(=O)O)cc1	-14.9%	·	-4.7%	9.7%	·	-74.5*
CN1CCc2nc(SCC(=O)Nc3ccc(Cl)cc3)c(C#N)cc2C1	·	19.1%	-7.2%	?	?	-33.2
CN1/C(=C/C(=O)C2CC2)C(C)(C)c2ccccc21	-2.6%	4.7%	-6.2%	12.5%	-22.4%[46.1 µM]	-22.2
Cc1ccc(NS(=O)(=O)c2cc(C(=O)NCCSc3ccc(C)cc3)ccc2C)cc1	-4.2%	?	·	?	?	-97.6*
Cc1ccc(S(=O)(=O)N2C[C@H]3n4c(=O)ccc(=O)n4C[C@H](OC(=O)Nc4cccs4)[C@@]3(O)C2)cc1	·	·	?	·	·	4.7
COc1ccccc1CC(=O)Nc1ccc2nc(Nc3cccc(Cl)c3)cc(C)c2c1	·	3.16µM*	-19.7%	·	·	?
O=C(CS(=O)c1ccc(F)cc1)Nc1ccccc1Cl (stereo not drawn)	8.8%	-2.4%	14.5%	11.7%	23.7%[46.1 µM]	-77.4*
COc1ccc(CNC(=O)CN2CCC(C(=O)c3ccc(OC)cc3)CC2)cc1	-2.3%	?	?	12.6µM*	-20.2%	-77.8*
COCc1c(C(=O)N2CCN(c3ccccc3O)CC2)cnn1-c1nccc(-c2cccs2)n1	·	·	-17.4%	·	·	·
CCC(Cn1nnc2ccccc2c1=O)NC(=O)Nc1cc(OC)cc(OC)c1 (stereo not drawn)	·	?	-19.6%	·	?	12.0
COc1ccc(-c2ccc(OC)c(C3C4C=CCCC4(C)C(=O)N3Cc3ccccc3)c2)cc1OC (stereo not drawn)	-4.7%	·	·	·	·	·
Cc1cc2c(cc1Cl)N(C(=O)Nc1ccc(Oc3cccnc3C)nc1)CC2	·	11.6µM*	·	·	?	·
COc1ccc(OCC(=O)Nc2ccc(Cl)cc2)cc1	1.0%	-29.1%[46.1 µM]	-3.5%	-18.6%	?	-39.0
CC(=O)c1cccc(NC(=O)c2c(C)nn(-c3ccc(F)cc3)c2-n2cccc2)c1	·	18.9%[46.1 µM]	?	·	·	-10.7
COc1ccc(CN2C(=O)C(n3ccc4ccccc43)c3cccc(F)c32)cc1 (stereo not drawn)	·	·	·	·	·	-72.0*
COc1cccc(CNC(=O)CSc2ccc(-c3sc(-c4ccccc4)nc3C)nn2)c1	·	?	?	·	·	8.9
O=C(NCCCN1CCCC1=O)c1ccc2c(c1)NC(=O)c1ccccc1S2	2.9%	·	-19.6%	8.4%	·	-2.6
CCc1c(C#N)c(SCCC(=O)Nc2cccc(OC)c2)nc2c1C(=O)CC(C)(C)C2	-0.3%	-29.2%	-21.5%	10µM*	-26.4%	-20.5
Cc1ccc(C(=O)N/C(=C\c2ccc(-c3ccccc3[N+](=O)[O-])o2)C(=O)NCCCN(C)C)cc1	?	-2.7%[46.1 µM]	?	-17.7%	?	?
